From the supplement of paper PMC13380429
A number with no mark means an inactive call.

What follows are compounds tested on Vero E6 infected with SARS-CoV-2 (assay: SARS-CoV-2 infection rate relative to infected DMSO; higher = more infection, active = 60 or less). Details: 24 h.
`CC(C)CCC[C@@H](C)[C@H]1CC[C@H]2[C@@H]3CCC4=CC(=NO)CC[C@]4(C)[C@H]3CC[C@]12C` [olesoxime] (10 µM) gave an SARS-CoV-2 infection rate of 106%. With `COc1cc2c(cc1OC)C1CC(=O)C(CC(C)C)CN1CC2` (stereo not given) [tetrabenazine] (10 µM) the SARS-CoV-2 infection rate was 102%. For `CC(=O)OCC1=C(C(=O)O)N2C(=O)[C@@H](NC(=O)CSc3ccncc3)[C@H]2SC1` [cephapirin] (10 µM), the SARS-CoV-2 infection rate was 93.5%. Work on `CC(=O)Nc1cccc2c1c(Sc1ccc(Cl)cc1)c(C)n2CC(=O)O` (10 µM) yielded an SARS-CoV-2 infection rate of 97%. `O=C(N[C@@H]1CC[C@@H](c2cccc(F)c2F)CN(CC(F)(F)F)C1=O)N1CCC(n2c(=O)[nH]c3ncccc32)CC1` [telcagepant] (10 µM) gave an SARS-CoV-2 infection rate of 102%. Work on `C=CC(=O)Nc1cccc(C)c1Nc1ncc2cc(-c3c(Cl)c(OC)cc(OC)c3Cl)ccc2n1` (10 µM) yielded an SARS-CoV-2 infection rate of 67%. For `Cc1cc(CC(C)CC(C)(C)C)n(O)c(=O)c1` (stereo not given) [piroctone-olamine] (10 µM), the SARS-CoV-2 infection rate was 88%. With `C[C@@H](Oc1ccc2[nH]nc(/C=C/c3cnn(CCO)c3)c2c1)c1c(Cl)cncc1Cl` (10 µM) the SARS-CoV-2 infection rate was 120%. With `CN(C)CCOC(=O)COc1ccc(Cl)cc1` [meclofenoxate] (10 µM) the SARS-CoV-2 infection rate was 90.5%. Work on `COc1cc(C(C)=O)ccc1OCCCN1CCC(c2noc3cc(F)ccc23)CC1` [iloperidone] (10 µM) yielded an SARS-CoV-2 infection rate of 111%. `NC1CCN(c2nc3c(cc2F)c(=O)c(C(=O)O)cn3-c2ccc(F)cc2F)C1` (stereo not given) [tosufloxacin] (10 µM) gave an SARS-CoV-2 infection rate of 112%. Work on `Cc1c(-c2ccc(-c3ccccc3F)cc2)nc2ccc(F)cc2c1C(=O)O` [brequinar] (10 µM) yielded an SARS-CoV-2 infection rate of 95%. Work on `CN(C)C(=O)Nc1cccc(-c2ccc(N(C)C)cc2)c1` [atglistatin] (10 µM) yielded an SARS-CoV-2 infection rate of 98%. With `COc1ccc(C2(O)CCC(N3CC[C@@H](NC(=O)CNC(=O)c4cccc(C(F)(F)F)c4)C3)CC2)cn1` (stereo not given in full) (10 µM) the SARS-CoV-2 infection rate was 105%. `CCC(CC)COC(=O)[C@H](C)N[P@](=O)(OC[C@H]1O[C@@](C#N)(c2ccc3c(N)ncnn23)[C@H](O)[C@@H]1O)Oc1ccccc1` [Remdesivir] (10 µM) was tested, and the SARS-CoV-2 infection rate was 26% (active). Compound `Cc1c(O)c(=O)n(-c2ccccc2)n1C` [4-hydroxy-phenazone] (10 µM) has an SARS-CoV-2 infection rate of 116%. `CCN(CC)CCNC(=O)c1cc(Cl)c(N)cc1OC` [metoclopramide] (10 µM) gave an SARS-CoV-2 infection rate of 107%. Work on `Cn1c(=O)c2[nH]c(Br)nc2n(C)c1=O` [pamabrom] (10 µM) yielded an SARS-CoV-2 infection rate of 101%. In the case of `CC(C)(C(=O)O)c1ccc(C(=O)CCCN2CCC(OC(c3ccccc3)c3ccccc3)CC2)cc1` [carebastine] (10 µM), the SARS-CoV-2 infection rate is reported as 103%. `Cc1cn([C@@H]2C[C@@H](O)[C@H](CO)O2)c(=O)[nH]c1=O` [telbivudine] (10 µM) showed an SARS-CoV-2 infection rate of 118%. `O=C(CCCCCCCn1cc(-c2cccnc2)nn1)Nc1ccccc1-c1ccccc1` (0.833333 µM) was tested, and the SARS-CoV-2 infection rate was 114%. In the case of `CO/N=C(\C(=O)N[C@@H]1C(=O)N2C(C(=O)OCOC(=O)C(C)(C)C)=C(C)CS[C@H]12)c1csc(N)n1` [cefetamet-pivoxil] (10 µM), the SARS-CoV-2 infection rate is reported as 96.5%. In the case of `O=C(O)c1ccccc1Nc1cccc(OCc2ccc3ccccc3n2)c1` (10 µM), the SARS-CoV-2 infection rate is reported as 95.5%. Compound `Cn1cc(-c2ccc(S(=O)(=O)n3ccc(/C=C/C(=O)Nc4ccccc4N)c3)cc2)cn1` (10 µM) has an SARS-CoV-2 infection rate of 105%. Work on `C[N+]1(C)CCC(OC(=O)C(O)(c2ccccc2)C2CCCC2)C1` (stereo not given) [glycopyrrolate] (10 µM) yielded an SARS-CoV-2 infection rate of 107%. `N#CC(c1ccnc(OCc2ccc(CN3CCOCC3)cc2)n1)c1nc2ccccc2s1` (stereo not given) (10 µM) showed an SARS-CoV-2 infection rate of 99.5%. `CN1CCN(Cc2ccc(Nc3ncc(Cl)c(Nc4ccccc4S(=O)(=O)N(C)C)n3)cc2)CC1` (10 µM) gave an SARS-CoV-2 infection rate of 120%. Work on `CC1(C)O[C@@H]2[C@@H](CO[C@@]3(COS(N)(=O)=O)OC(C)(C)O[C@@H]23)O1` [topiramate] (10 µM) yielded an SARS-CoV-2 infection rate of 102%. `N=C(C[C@@H](O)COc1ccccc1-c1ccccc1)N1CCCCC1` (10 µM) gave an SARS-CoV-2 infection rate of 104%. Compound `c1ccc(-c2ccc(C(c3ccccc3)n3ccnc3)cc2)cc1` (stereo not given) [bifonazole] (10 µM) has an SARS-CoV-2 infection rate of 79%.
